Test [1] can be described thus: viability loss with induced miR-34 in A549 – imaging, A549 dox-inducible miR-34, nuclei and caspase counts, primary screen (AID 1347080;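 active means compounds whose cell count with miR-34 switched on is under 0.7 times the count with it off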). The conditions noted are these: A549 miR-34 inducible, Hoechst nuclei count, 48 h.
The nature of test [2]: MELAS cybrid and Rieske KO viability enhancers – cell-based, MELAS cybrids, Rieske KO mouse fibroblasts, CellTiter-Glo, primary screen (AID 1508586).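 Further: z relative to plate mean and SD of compound and empty wells.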 The conditions noted are these: low glucose.
The nature of test [3]: blockers of cellular phospholipid synthesis – cell-based, LOPAC library, screen 4, primary screen (AID 1347384; call rule not given here). The conditions noted are these: animal cells, phospholipid biosynthesis inhibition screen; at 10 µM.
Setting [4] is: stronger effect = lower value, cell number ratio, induced over uninduced.
The mark [5] stands for this setting: measured here: relative caspase fold change +Dox/-Dox.
Setting [6] is: measured here: total cells with miR-34 induction, stronger effect = lower value.
Where [7] appears, read: measured here: total cells without miR-34 induction.
The mark [8] stands for this setting: MELAS cybrid survival, CellTiter-Glo 48 h, stronger effect = higher value.
[9] abbreviates: Rieske KO mouse fibroblast survival, CellTiter-Glo 72 h.

Values joined by “and” are separate entries in the source; they are usually repeats but may differ in a detail not shown here. Identical values can stand only once. Active and inactive are the calls of the source.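 How the source made its calls, unless noted: active means mean z-score across replicates of 1.96 or higher in either the MELAS or the Rieske mutant cell line; inactive means the rest.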

For the molecule `COc1c2occc2c(OC)c2c(=O)cc(C)oc12`, the fold change was 0.924 (inactive) in test [1] (setting [4]) and 1.18 in test [1] (setting [5]). The cell count amounted to 8440 in test [1] (setting [6]) and 9130 in test [1] (setting [7]). Besides, the z-score in test [2] (setting [8]) was -0.15 (inactive); in test [2] (setting [9]), -0.129.
For the molecule `C/C=C/c1ccc(OC)cc1`, the fold change is 0.85 (inactive) and 0.895 (inactive) in test [1] (setting [4]); 3 and 1.61 in test [1] (setting [5]). For the same molecule, the cell count in test [1] (setting [6]) was 10200 and 9980; in test [1] (setting [7]) it was 11900 and 11200. Also, the z-score in test [2] (setting [8]) is -0.525 (inactive); in test [2] (setting [9]), -1.37.
As to `CN1CCC(OC(c2ccccc2)c2ccccc2)CC1`, the fold change in test [1] (setting [4]) is 0.843 (inactive) and 0.871 (inactive); in test [1] (setting [5]), 1.44 and 0.876. Moreover, the cell count is 8640 and 11300 in test [1] (setting [6]); 10200 and 13000 in test [1] (setting [7]). For the same molecule, the figures for the z-score in test [2] (setting [8]) and in test [2] (setting [9]) were 0.35 (inactive) and 0.809, respectively.
In the case of `CCCCC(CC)CN1CN(CC(CC)CCCC)CC(C)(N)C1` (stereo not given), the fold change in test [1] (setting [4]) is 0.838 (inactive); in test [1] (setting [5]), 1.46. Also, the figures for the cell count in test [1] (setting [6]) and in test [1] (setting [7]) were 8130 and 9710, respectively. In addition, the z-score is -1.45 (inactive) in test [2] (setting [8]) and -0.231 in test [2] (setting [9]).
For `CCN(CC)CCNC(=O)COc1ccc(OC)cc1`, the fold change in test [1] (setting [4]) is 0.859 (inactive) and 0.867 (inactive); in test [1] (setting [5]) it was 1.24 and 3.74. Further, the cell count in test [1] (setting [6]) was 9000 and 11100; in test [1] (setting [7]) it was 10500 and 12800. Further, the values for the z-score in test [2] (setting [8]) and in test [2] (setting [9]) were 0.396 (inactive) and -0.0981, respectively.
In the case of `COc1cc(NS(=O)(=O)c2ccc(N)cc2)ncn1`, the fold change in test [1] (setting [4]) is 0.902 (inactive) and 0.903 (inactive); in test [1] (setting [5]) it was 1.06 and 3.99. In addition, the cell count in test [1] (setting [6]) is 9390 and 12000; in test [1] (setting [7]) it was 10400 and 13300. Besides, the z-score in test [2] (setting [8]) was 0.538 (inactive); in test [2] (setting [9]), 0.095.
Turning to `O=C(CCCCC(=O)Nc1c(I)cc(I)c(C(=O)O)c1I)Nc1c(I)cc(I)c(C(=O)O)c1I`, the fold change in test [1] (setting [4]) was 0.893 (inactive); in test [1] (setting [5]), 1.51. The cell count in test [1] (setting [6]) came out at 9730; in test [1] (setting [7]), 10900. For the same molecule, the z-score in test [2] (setting [8]) was 0.645 (inactive); in test [2] (setting [9]), -0.141.
Turning to `COc1cc(N)c(Cl)cc1C(=O)NC1CCN(Cc2ccccc2)CC1`, the fold change in test [1] (setting [4]) was 0.86 (inactive); in test [1] (setting [5]), 0.965. In addition, the cell count in test [1] (setting [6]) was determined as 7810; in test [1] (setting [7]), 9080. Besides, the z-score in test [2] (setting [8]) was 0.473 (inactive); in test [2] (setting [9]) it was 0.069.
With `CCCCOc1ccc(C(=O)CCN2CCCCC2)cc1`, the fold change in test [1] (setting [4]) is 0.869 (inactive) and 0.898 (inactive) and 0.904 (inactive); in test [1] (setting [5]), 1.13 and 0.697 and 1.7. Besides, the cell count in test [1] (setting [6]) was 8270 and 5950 and 11300; in test [1] (setting [7]), 9520 and 6630 and 12500. The z-score in test [2] (setting [8]) is -0.438 (inactive) and 1.08 (inactive); in test [2] (setting [9]), 0.0294 and 0.0562.
Take `O=c1cc(CO)occ1O`: the values for the fold change in test [1] (setting [4]) and in test [1] (setting [5]) were 0.923 (inactive) and 0.344, respectively. Moreover, the figures for the cell count in test [1] (setting [6]) and in test [1] (setting [7]) were 9020 and 9780, respectively. In addition, the z-score in test [2] (setting [8]) is 0.152 (inactive); in test [2] (setting [9]) it was -0.154.
For `CCOC(=O)C1=C(C)NC(C)=C(C(=O)OC)C1c1cccc(Cl)c1Cl` (stereo not given), the outcome in test [3] was inactive. The z-score in test [2] (setting [8]) was -0.244 (inactive) and -0.163 (inactive) and -0.233 (inactive); in test [2] (setting [9]) it was -0.0889 and -0.113 and 0.553.
Turning to `Cc1cccc(C)c1OCC(C)N` (stereo not given), the molecule was called inactive in test [3]. Besides, the z-score in test [2] (setting [8]) was -0.0413 (inactive) and -0.119 (inactive); in test [2] (setting [9]) it was -0.286 and -0.0916.
On to `COCCc1ccc(OCC(O)CNC(C)C)cc1` (stereo not given), for which the outcome in test [3] was inactive. Further, the z-score in test [2] (setting [8]) was -0.374 (inactive) and 0.559 (inactive) and -0.0156 (inactive); in test [2] (setting [9]), -0.175 and -0.344 and -0.724.
As to `CC(Oc1c(Cl)cccc1Cl)C1=NCCN1` (stereo not given), the fold change in test [1] (setting [4]) is 0.89 (inactive) and 0.878 (inactive) and 0.898 (inactive); in test [1] (setting [5]), 0.839 and 1.76 and 1.47. In addition, the cell count in test [1] (setting [6]) is 9080 and 9420 and 9240; in test [1] (setting [7]), 10200 and 10700 and 10300. Also, the z-score was -0.146 (inactive) and 0.131 (inactive) in test [2] (setting [8]); -0.104 and -1.04 in test [2] (setting [9]).
